Active and inactive are the calls of the source.

Test [1] relates to Human papillomavirus type 1a protein E7 (residues 44-93). Briefly: small molecules binding HPV E7 44-93 – biochemical, small-molecule microarray, residues 44-93, 635 nm fluorescence, primary screen (AID 1108).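 Also: E7 fragment applied at 1 µg/mL in TBST for 1 h at 4 C; score combines spot fluorescence with its signal to noise ratio.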 As to conditions: fluorescence 635 nm, higher = more signal.
A short description of test [2]: hepatitis C replication reporter changes, two-sided – Huh7 cells, luciferase reporter, HCV replication inhibitor project, primary screen (AID 1109).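 Also: huh7 hepatoma cells harbouring a luciferase neomycin HCV replicon reporter; luciferase luminescence as measure of HCV replicon replication; test concentration not given here.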 The settings on record: Huh7 HCV replicon luciferase reporter, 48 h; higher = more signal.
Test [3] addresses Left-right determination factor 2 (Homo sapiens) (UniProt O00292). In words: small molecules binding LEFTY2 protein – biochemical, small-molecule microarray, 635 nm fluorescence scan, primary screen (AID 1110). As to conditions: higher = more signal.
The target of test [4] is Calmodulin-1 (Homo sapiens) (UniProt P0DP23). In words: small molecules binding calmodulin-1 with EGTA – biochemical, small-molecule microarray, Cy5-labelled CALM1, profiling panel (AID 1111).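 Also: labelled calmodulin applied in Tris saline Tween buffer holding calcium plus EGTA and DTT.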 The settings on record: Cy5-CALM1 binding fluorescence, higher = more signal.
For test [5] the target is unchanged. In words: small molecules binding Ca-loaded calmodulin-1 – biochemical, small-molecule microarray, Cy5-labelled CALM1, plus calcium, artefact control for SMM control-protein annotation, profiling panel (AID 1112).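 Also: score merges spot fluorescence with signal to noise from triplicate slides.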 As to conditions: Cy5-CALM1 binding fluorescence, higher = more signal.
Test [6] is described as follows: probe aWnt5a binding to arrayed compounds – biochemical, biotinylated probe, 635/667 nm fluorescence, primary screen (AID 1113).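 Also: score merges 667 nm fluorescence intensity with signal-to-noise per printed feature.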 As to conditions: small-molecule microarray, higher = more signal.
Test [7] in a line: probe aShh binding to arrayed compounds – biochemical, biotinylated probe, 635/667 nm fluorescence, primary screen (AID 1114).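 Also: probe is biotin-labelled aShh protein from a stem cell growth factor screen; measures binding of labelled protein to compounds printed on the slide; score merges feature fluorescence at 667 nm with signal-to-noise.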 As to conditions: small-molecule microarray, higher = more signal.
A short description of test [8]: probe aNog binding to arrayed compounds – biochemical, biotinylated probe, 635/667 nm fluorescence, primary screen (AID 1115).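 Also: probe is biotinylated aNog protein used at 0.15 µg/mL for 1 h at 4 C; z-score combines 667 nm fluorescence of each spot with its signal to noise.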 The settings on record: small-molecule microarray, higher = more signal.
The target of test [9] is Torsin-1A-interacting protein 1 (Homo sapiens) (UniProt Q5JTV8). Briefly: compound microarray binding of lysate hLAP1 – cell lysate, small-molecule microarray, COS7 lysate, 635/667 nm fluorescence, primary screen (AID 1116). As to conditions: 635 nm fluorescence, higher = more signal.
The target of test [10] is Alpha-bungarotoxin (Bungarus multicinctus) (UniProt P60615). Briefly: compounds binding labelled alpha-BTX control protein – biochemical, small-molecule microarray, Alexa647 label, 635/667 nm fluorescence, artefact control for SMM control protein annotation, profiling panel (AID 1117). The settings on record: alpha-BTX-A647 binding fluorescence, higher = more signal.
The target in test [11] is Albumin (Bos taurus) (UniProt P02769). In words: compounds binding labelled BSA control protein – biochemical, small-molecule microarray, Alexa647 label, 635/667 nm fluorescence, artefact control for SMM control protein annotation, profiling panel (AID 1118).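 Also: score merges 667 nm emission intensity and signal-to-noise per printed compound spot.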 The settings on record: BSA-A647 binding, fluorescence 635 nm, higher = more signal.
Test [12] is described as follows: probe aXIP binding to arrayed compounds – biochemical, NeuroSMM set, 635/667 nm fluorescence, primary screen (AID 1119).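 Also: probe is the protein aXip251-270 applied at 1 µg/mL to compound-printed slides; binding of probe to printed compounds measured as 667 nm fluorescence plus signal to noise.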 As to conditions: small-molecule microarray, higher = more signal, called active from +8 up or from −8 down.
Test [13] is described as follows: probe aNOTCH3 binding on compound microarray – biochemical, small-molecule microarray, 635/667 nm fluorescence, primary screen (AID 1120).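 Also: probe is a biotin-tagged antibody raised against NOTCH3 rather than NOTCH3 protein; score merges spot fluorescence near 667 nm with spot signal to noise.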 As to conditions: higher = more signal.
A short description of test [14]: probe aNOTCH2 binding on compound microarray – biochemical, small-molecule microarray, 635/667 nm fluorescence, primary screen (AID 1121).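 Also: score merges feature fluorescence read at 667 nm with its signal to noise.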 The settings on record: higher = more signal.
In test [15] the target is Carbonic anhydrase 2 (Homo sapiens) (UniProt P00918). In words: compounds binding carbonic anhydrase 2 – biochemical, small-molecule microarray, Alexa647-labelled CAII, profiling panel (AID 1122). The settings on record: CAII-A647 binding fluorescence, higher = more signal.
The nature of test [16]: COS7 lysate on small-molecule microarray, probe aHis, 635 nm (AID 1123).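 Also: z-score combines 667nm fluorescence intensity with signal-to-noise per printed compound spot.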 As to conditions: COS7 cell lysate, fluorescence, higher = more signal.
Test [17] is described as follows: probe aLAP1 signal on lysate-treated microarray – cell lysate, small-molecule microarray, COS7 lysate, primary screen (AID 1124).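 Also: lysate comes from COS7 cells expressing LAP1 and is applied at 0.3 µg/mL; score merges spot fluorescence near 667 nm with signal-to-noise over triplicate slides.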 The settings on record: probe aLAP1, fluorescence, higher = more signal.
The test system of test [18] is Sam68 (KHDRBS1). Briefly: compounds binding KHDRBS1 protein – biochemical, small-molecule microarray, 635 nm fluorescence, primary screen (AID 1125).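 Also: score merges 667 nm channel intensity with signal to noise over triplicate slides.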 The settings on record: higher = more signal.
For test [19], the system named is Chordin-like protein 2 (CHRDL2). In words: compounds binding chordin-like 2 – biochemical, small-molecule microarray, 635 nm fluorescence, primary screen (AID 1126).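 Also: printed compound slides probed with Chrdl2 protein at 4 µg/mL for 1 h at 4 C; score merges 667 nm emission intensity with signal to noise over three replicate slides.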 The settings on record: fluorescence 635 nm, higher = more signal.
The target of test [20] is Concanavalin-A (Canavalia ensiformis) (UniProt P02866). In words: compounds binding concanavalin A lectin – biochemical, small-molecule microarray, Alexa647 label, 635 nm, artefact control for SMM control protein annotation, primary screen (AID 1127).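 Also: z combines 667 nm emission intensity with signal-to-noise across three replicate slides.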 As to conditions: ConA-A647 binding fluorescence, higher = more signal.
Sequence of Concanavalin-A (Canavalia ensiformis) (P02866 whole entry, looked up): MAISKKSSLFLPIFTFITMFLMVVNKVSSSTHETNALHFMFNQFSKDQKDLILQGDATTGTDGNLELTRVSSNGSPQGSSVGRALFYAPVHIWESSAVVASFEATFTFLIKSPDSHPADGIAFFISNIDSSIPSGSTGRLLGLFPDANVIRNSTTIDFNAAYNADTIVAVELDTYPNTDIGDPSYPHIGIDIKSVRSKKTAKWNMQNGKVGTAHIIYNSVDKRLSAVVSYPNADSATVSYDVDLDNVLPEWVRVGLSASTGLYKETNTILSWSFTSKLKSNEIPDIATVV

Sequence of Left-right determination factor 2 (Homo sapiens) (O00292 whole entry, looked up): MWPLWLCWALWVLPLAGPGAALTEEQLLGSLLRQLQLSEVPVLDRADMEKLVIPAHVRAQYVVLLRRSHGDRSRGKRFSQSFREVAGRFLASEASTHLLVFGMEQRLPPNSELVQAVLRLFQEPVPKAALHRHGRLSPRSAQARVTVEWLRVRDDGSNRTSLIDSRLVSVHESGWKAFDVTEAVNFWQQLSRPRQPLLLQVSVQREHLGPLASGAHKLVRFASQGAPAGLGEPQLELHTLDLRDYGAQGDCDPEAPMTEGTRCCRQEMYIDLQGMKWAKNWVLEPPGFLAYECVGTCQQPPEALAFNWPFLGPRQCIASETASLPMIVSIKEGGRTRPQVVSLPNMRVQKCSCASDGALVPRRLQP
Sequence of Alpha-bungarotoxin (Bungarus multicinctus) (P60615 whole entry, looked up): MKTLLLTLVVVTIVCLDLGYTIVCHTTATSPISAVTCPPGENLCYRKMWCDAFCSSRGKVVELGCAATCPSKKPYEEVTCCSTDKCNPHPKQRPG
Sequence of Albumin (Bos taurus) (P02769 whole entry, looked up): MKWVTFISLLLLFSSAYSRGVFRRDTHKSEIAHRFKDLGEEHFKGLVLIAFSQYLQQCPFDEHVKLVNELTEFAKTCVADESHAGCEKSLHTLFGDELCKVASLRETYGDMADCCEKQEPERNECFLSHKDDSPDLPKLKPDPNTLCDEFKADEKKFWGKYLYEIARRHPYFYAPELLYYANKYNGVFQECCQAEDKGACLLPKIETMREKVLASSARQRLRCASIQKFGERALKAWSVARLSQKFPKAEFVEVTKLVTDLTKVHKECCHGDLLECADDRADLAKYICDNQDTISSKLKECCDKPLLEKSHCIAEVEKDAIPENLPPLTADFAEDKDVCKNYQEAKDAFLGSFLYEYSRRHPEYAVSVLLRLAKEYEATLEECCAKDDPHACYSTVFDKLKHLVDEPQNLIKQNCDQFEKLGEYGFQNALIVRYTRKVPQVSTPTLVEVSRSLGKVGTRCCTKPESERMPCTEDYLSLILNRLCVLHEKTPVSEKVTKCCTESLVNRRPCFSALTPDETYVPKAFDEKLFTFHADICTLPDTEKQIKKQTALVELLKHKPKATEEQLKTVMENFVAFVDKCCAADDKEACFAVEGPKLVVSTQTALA
Sequence of Torsin-1A-interacting protein 1 (Homo sapiens) (Q5JTV8 whole entry, looked up): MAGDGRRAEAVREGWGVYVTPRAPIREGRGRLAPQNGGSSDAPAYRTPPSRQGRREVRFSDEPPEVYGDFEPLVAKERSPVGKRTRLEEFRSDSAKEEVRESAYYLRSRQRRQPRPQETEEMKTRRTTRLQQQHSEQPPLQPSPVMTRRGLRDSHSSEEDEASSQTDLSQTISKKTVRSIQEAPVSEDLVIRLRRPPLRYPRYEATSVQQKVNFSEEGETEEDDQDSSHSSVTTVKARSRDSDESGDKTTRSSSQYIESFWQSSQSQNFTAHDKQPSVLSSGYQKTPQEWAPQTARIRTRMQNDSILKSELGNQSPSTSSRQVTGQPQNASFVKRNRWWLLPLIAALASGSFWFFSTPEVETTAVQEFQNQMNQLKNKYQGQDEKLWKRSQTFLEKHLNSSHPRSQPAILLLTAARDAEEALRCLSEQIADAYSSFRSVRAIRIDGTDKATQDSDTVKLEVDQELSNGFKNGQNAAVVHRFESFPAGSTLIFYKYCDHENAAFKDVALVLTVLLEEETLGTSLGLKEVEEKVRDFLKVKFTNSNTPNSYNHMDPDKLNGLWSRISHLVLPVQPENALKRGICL

With `COc1cc2c(cc1OC)CN(C(=O)[C@@H]1[C@H]3C(=O)O[C@H](c4ccccc4)[C@H](c4ccccc4)N3[C@H](c3ccccc3OCCO)[C@@]13C(=O)Nc1ccc(C#CCNC(N)=O)cc13)CC2`, the composite z-score is 0.644 in [1]; 0.17 in test [3]; 1.36 in test [4]; 0.478 in test [5]; 0.0744 in test [6]; 0.155 in [7]. Further, the composite z-score is 1.12 in test [8]; 1.29 in test [9]; 1.9 in test [10]; 0.301 in test [11]; 0.37 in test [13]; -0.0251 in test [14]. Further, the composite z-score in test [15] came out at 0.377; in test [16] it was 2.65; in test [17], 1.15; in test [18], 1.31; in test [19], 0.981; in test [20] it was 1.11. In addition, the z-score in [2] is -1.01. The composite Z-score in test [12] was 0.545 (inactive).
Regarding `COC(=O)c1ccc(C23CC2(C(NP(=O)(c2ccccc2)c2ccccc2)c2ccccc2)C3)cc1` (stereo not given), the composite z-score in test [1] is 1.31; in test [3], -0.0656; in [4], 2.35; in test [5] it was 0.696; in [6] it was 0.195; in [7], 0.484. Also, the composite z-score in test [8] was -0.708; in [9] it was 2.58; in [10], 1.38; in test [11], 0.982; in [13], 0.325; in test [14] it was 0.359. Further, the composite z-score in test [15] is 0.819; in test [16], 2.8; in test [17] it was 1.02; in test [18], 0.921; in [19], -1.12; in [20] it was 0.484. In test [2], this molecule came in with a z-score of -1.17. For the same molecule, the composite Z-score in test [12] was 0.117 (inactive).
For the molecule `CCOC(=O)C[C@H]1[C@H](OC(=O)c2ccccc2-c2ccccc2)[C@@H](NC(=O)Cc2ccc(OC)cc2)c2cc(OCCCO)ccc2N1C(=O)c1ccccc1`, the composite z-score in [1] was 0.0712; in [3], -0.3; in test [4] it was -0.0521; in test [5], -0.317; in test [6] it was -0.0519; in test [7], -0.327. The composite z-score was -0.443 in test [8]; 0.246 in test [9]; -0.0826 in test [10]; 0.176 in test [11]; -0.113 in [13]; -0.155 in test [14]. For the same molecule, the composite z-score in [15] was -0.0951; in test [16], 0.157; in test [17], -0.0152; in test [18], -0.0445; in test [19], 0.0492; in [20], -0.393. For the same molecule, the z-score in test [2] is -2.08. The composite Z-score in [12] is 0.0843 (inactive).
For the molecule `O=c1cccc(C=Cc2ccccc2)o1`, the composite z-score in test [1] is -0.64; in [3], -1.31; in [4], -0.471; in [5] it was -0.274; in test [6] it was -0.145; in test [7], 0.147. In addition, the composite z-score is -0.411 in test [8]; -0.363 in test [9]; -0.374 in [10]; -0.828 in test [11]; -0.178 in test [13]; -0.126 in [14]. The composite z-score in test [15] was -0.228; in test [16] it was -0.386; in test [17], 0.224; in test [18] it was -0.0848; in test [19], -1.58; in [20], -0.514. The z-score in [2] was -0.854. Moreover, the composite Z-score in test [12] was 0.0786 (inactive).
As to `COCCOC(=O)N1C(=O)[C@@]2(c3ccccc31)[C@H](c1ccc(O)cc1)N1[C@H](c3ccccc3)[C@H](c3ccccc3)OC(=O)[C@H]1[C@@H]2C(=O)N1CCc2cc(OC)c(OC)cc2C1`, the composite z-score was 0.607 in test [1]; 1.01 in [3]; 0.889 in test [4]; 0.579 in test [5]; -0.0819 in test [6]; -0.214 in test [7]. Also, the composite z-score in test [8] is -0.533; in test [9], 0.811; in test [10], 0.789; in test [11], -0.361; in test [13], 0.128; in [14] it was 0.0712. Further, the composite z-score worked out at 0.136 in test [15]; 1.76 in test [16]; 0.288 in test [17]; 1.32 in test [18]; 1.44 in test [19]; 1.13 in [20]. The molecule further yielded a z-score in test [2] of -1.47. The composite Z-score in test [12] is 2.47 (inactive).
Regarding `COCCOC(=O)N1C(=O)[C@@]2(c3cc(C#CCC(C(=O)OC)C(=O)OC)ccc31)[C@H](c1ccccc1OCCO)N1[C@H](c3ccccc3)[C@H](c3ccccc3)OC(=O)[C@H]1[C@@H]2C(N)=O`, the composite z-score is 0.22 in test [1]; 0.32 in test [3]; 1.25 in [4]; 0.648 in [5]; 0.027 in test [6]; -0.0055 in test [7]. The composite z-score is 0.141 in test [8]; 1.21 in test [9]; 2.37 in test [10]; 0.101 in test [11]; 0.173 in test [13]; -0.0357 in test [14]. Moreover, the composite z-score in test [15] was 0.503; in test [16], 2.03; in test [17], 1.5; in test [18], 1.25; in test [19], 0.237; in [20] it was 1.07. Moreover, the z-score in [2] is -2.2. Moreover, in test [12], the composite Z-score is -0.167 (inactive).
